The campaign covered roughly 65,000 compounds. About 2,100 (3.2%) showed an effect of 50% or more. The median lay at about -52%. The full list was thinned out, with strong results kept by preference.
The compounds below were run on Plasmodium falciparum (assay: Screen against P. falciparum Asexual Blood Stage (ABS), at 5uM). Conditions: tested at 5 uM.
Format: functional, Dd2

| SMILES | INHIBITION |
| --- | --- |
| COc1ccc(CNC(C)c2cccc(Br)c2)c(OC)c1OC (stereo unspecified) | 67.1% |
| COCCOCC1(CNCc2ccc(F)cc2)C[C@@H](O)[C@@H](O)C1 (stereo partly specified) | 63.6% |
| CCCc1ncc(CN(CCOC)Cc2cccs2)cn1 | -70.2% |
| CCOCC1c2c(cnn2C)CCN1C(=O)c1ccncn1 (stereo unspecified) | -224% |
| Cc1noc(C)c1C(=O)NCC1CCCCN1Cc1ccccc1 (stereo unspecified) | -3.72% |
| CO[C@H]1CCN(Cc2nccs2)C[C@@H]1Cc1ccccc1 | -25.6% |
| Cc1c(C)n(Cc2ccncc2)c2nc3c(c(N)c12)CCCCC3 | 21% |
| CC(O)CNCc1ccccc1C(F)(F)F (stereo unspecified) | -46.2% |
| CCN(Cc1ccccc1)C(=O)CCN1C[C@@H](C(=O)O)[C@H](C2CC2)C1 | -49.1% |
| COCC(=O)N1CCCC(c2cc(C(F)F)n3ncnc3n2)C1 (stereo unspecified) | 10.4% |
| CSc1ccc(C(CN)N2CCc3sccc3C2)cc1 (stereo unspecified) | 9.08% |
| CNC(=O)c1nc(COc2ccc3c(c2)OCO3)no1 | -139% |
| Clc1cccc(Cl)c1CN(CCCN1CCOCC1)Cc1cccnc1 | -6.41% |
| CCN1CCCC1CN(CCN(C)C)S(=O)(=O)c1ccc(C#N)cc1 (stereo unspecified) | 59.7% |
| O=C(N[C@@H]1CCNC[C@H]1O)c1ccccc1OC(F)(F)C(F)F | -173% |
| Cc1ccc(OC2(C(=O)NC(C)Cc3ccncc3)CCNCC2)cc1 (stereo unspecified) | -39.1% |
| CN(C)c1ncc(C2Nc3cc(Cl)ccc3C3=NCCCN32)cn1 (stereo unspecified) | -9.81% |
| O=C(CCn1cccn1)N1CC[C@@H](c2ccc3ccccc3c2)[C@H](O)C1 | 15.7% |
| Cc1cc(CN(C)C(C(=O)O)c2ccc(C(C)(C)C)cc2)on1 (stereo unspecified) | -96.1% |
| COc1cccc(CN2C[C@@H]3COC[C@]3(COc3cccnc3)C2)c1 | 16.9% |
| COc1ccc(-c2ccc(C3CNCCO3)nc2)cc1 (stereo unspecified) | 65% |
| COc1c(CNC2CCc3cc(F)ccc32)c(C)nn1C (stereo unspecified) | 28.1% |
| CN(C)c1cc2c(nn1)CCN(C(=O)C1Cc3ccccc3O1)C2 (stereo unspecified) | -78.5% |
| CCN1CCN2CCCN(S(=O)(=O)c3ccc(S(C)(=O)=O)cc3)C2C1=O (stereo unspecified) | 20.7% |
| COc1cccc(O)c1CN1CCCC(Nc2cccc(F)c2)C1 (stereo unspecified) | 51.3% |
| Cc1n[nH]c(SCCNC2CCN(c3nc4ccccc4s3)CC2)n1 | -196% |

| SMILES | INHIBITION |
| --- | --- |
| CCN(CC)CC1CN(Cc2cccc(C#N)c2)Cc2nccn2C1 (stereo unspecified) | -6.06% |
| c1cnc(N2CCC(OCCN3CCCCC3)C2)nc1 (stereo unspecified) | -58% |
| C=Cc1ccc(CN2C(=O)C3(CCNCC3)Nc3ccccc32)cc1 | 87.7% |
| CCS(=O)(=O)c1ncc(CN(C)C)n1Cc1ccccc1 | -37.3% |
| COc1cc(C(=O)Nc2nc(C)no2)ccc1OC(F)F | -35.8% |
| c1ccc(CCN2CCCC(Cn3ccnc3)C2)cc1 (stereo unspecified) | 64.5% |
| Cc1ccccc1CN1CCCC1c1cncc(Nc2nncs2)n1 (stereo unspecified) | -20.5% |
| O=C(NCCNc1ccc(Br)cn1)c1ccc(O)cc1 | -20.5% |
| CC(=O)N1CCN(C(=O)C[C@@H]2C[C@@H](C(C)C)[C@H](CC#N)C=C2C)CC1 | 53.5% |
| Cc1ccc(C(=O)N2CCC(O)(CN3CCc4ccccc4C3)C2)s1 (stereo unspecified) | -64.4% |
| Cc1cc(C(=O)N2CCCC(N3CCNC3=O)C2)nn1C(C)(C)C (stereo unspecified) | -37.9% |
| CC(C)Cc1noc(CN2CCN(CCO)CC2)n1 | 0.0946% |
| COc1cc(CNC2CCN(c3ccccc3)C2)cc(OC)c1OC (stereo unspecified) | 64.6% |
| CC(C)OCc1ccc(CNc2cncc(-n3cccn3)n2)cc1 | -83.1% |
| COc1ccc(Oc2cccc(C#N)n2)cc1CN1CCCC1 | -20.2% |
| COc1ccc(C2(C(=O)NC3CCc4nccn4C3)CCCC2)cc1 (stereo unspecified) | 47.5% |
| COc1ccccc1C1(CNc2nnc(C)c(C)c2C#N)CCOCC1 | 3.69% |
| CCOc1cc(C=Cc2ncc(C(=O)NC)s2)ccc1OC | 25.6% |
| COc1cc(CNCc2ccco2)ccc1OCCO | -66.2% |
| CC(C)C(C(=O)N1CCCN(c2nccs2)CC1)n1cncn1 (stereo unspecified) | -114% |
| O=C(CCN1C[C@H]2CC[C@@H]1C2)N1CCN(c2cccc(Cl)c2)C(=O)C1 | -40% |
| Cc1cnn(CC2CCCCN2C(=O)Cc2cn3ccsc3n2)c1 (stereo unspecified) | -120% |
| O=C(Cn1nc(-c2ccc(F)cc2)oc1=O)NCc1ccncc1 | -63.3% |
| CCN1CCC(CNCc2c[nH]nc2C(C)(C)C)C1 (stereo unspecified) | -143% |
| Cc1ccc(C(=O)N2CC3(CCNCC3)c3cc(Cl)ccc32)cn1 | 37.8% |
| COCCOCC(=O)NC1CCN(c2ccccn2)CC1 | -16.8% |

| SMILES | INHIBITION |
| --- | --- |
| CC(NCc1cccs1)c1ccc(OCc2nccn2C)cc1 (stereo unspecified) | -50.1% |
| Cn1ccnc1CN1CCCN(C(=O)COC2CCCCC2)CC1 | -46.8% |
| Cc1cc(C(=O)N2CCCC(n3cncn3)C2)no1 (stereo unspecified) | 66.7% |
| Clc1cccc(CNc2cnn(CCN3CCCCC3)c2)c1 | 53.3% |
| COc1ccc(C(C)N(C)Cc2nc3c(cnn3C)c(=O)[nH]2)cc1 (stereo unspecified) | 57.6% |
| CC(=O)N1CCO[C@@H]2CN(S(=O)(=O)C3CC3)C[C@@H]2C1 | -114% |
| CC(=O)N1CCCCC1c1nc(N)ncc1-c1ccccc1 (stereo unspecified) | -145% |
| CN(Cc1cccnc1)C1CC2(CCN(Cc3cccnc3)CC2)C1 | -8.45% |
| COCC(=O)NCc1cnc(C)nc1-c1cn(C)c2ccc(OC)cc12 | -88.7% |
| O=C(O)c1cc(-c2ccoc2)cc(S(=O)(=O)NC2CC2)c1 | -132% |
| O=S1(=O)CCC(NCCn2cncc2-c2ccc3c(c2)CCCO3)C1 (stereo unspecified) | -91.4% |
| Cc1nc(CN(C)C2CCN(Cc3ccc4ccccc4n3)C2)no1 (stereo unspecified) | -24.6% |
| NC(=O)Cn1cc(NC(=O)N2CCN(c3ccc(F)cc3)CC2)cn1 | -40.9% |
| CC(=O)Cn1c(C)cc(=O)c2cc(F)ccc21 | -152% |
| OC[C@H]1CN(Cc2c(Cl)cncc2Cl)C[C@H]1CN1CCCCCC1 | 12.6% |
| CC1CCCN(CCNC(=O)c2ccn(-c3ccc(F)cc3)n2)C1 (stereo unspecified) | 50.2% |
| CC(C)Nc1nc(N2CCCC2)nc2c1CN(c1ncc(F)cn1)CC2 | 23.3% |
| Cc1csc(CCCNC(=O)NC2CC(=O)N(C(C)(C)C)C2)n1 (stereo unspecified) | -57% |
| c1ccc2oc(CCCN3CCCC3c3noc(C4CC4)n3)nc2c1 (stereo unspecified) | -21.2% |
| Cc1nc(COC[C@@H]2CCC[C@@]23CNCCO3)cs1 | 47.5% |
| Cc1cc(CN2CCCCC2Cn2cncn2)no1 (stereo unspecified) | 57.3% |
| CC(C)[C@@H]1CN(CCOc2ccccc2)C[C@H]1NS(=O)(=O)N(C)C | 40.3% |
| Cn1cc(CNCCOc2ccc(F)c(F)c2)c(-c2cccnc2)n1 | 54.4% |
| CC(C)CCC(=O)NC(C)c1nnc2n1CCCCC2 (stereo unspecified) | -147% |
| CN(C)C(=O)CN1CCC2(CC1)COc1ccccc1S(=O)(=O)N(C)C2 | -44.5% |
| Fc1ccc(CN2CCCC3(CCN(Cc4ncc[nH]4)C3)C2)cc1F (stereo unspecified) | 60.9% |

| SMILES | INHIBITION |
| --- | --- |
| O=C(CN1CCCC1Cn1cccn1)NCCC1=CCCCC1 (stereo unspecified) | -61.8% |
| CNC(=O)COc1ccccc1CNC1CCc2ncnn2C1 (stereo unspecified) | -40.5% |
| Cc1cnn(CCNCCCOc2ccc(C#N)cc2)c1 | 65.9% |
| Cc1cc(CN2C[C@@H](C)[C@@]3(CCN(CC(=O)N(C)C)C3=O)C2)oc1C | -100% |
| CNC(=O)[C@H]1C[C@H]2CN(C(=O)NC(C)C)C[C@@H]1O2 | -50% |
| Cc1cccc(CN2CCC3(CC2)NC(=O)CC3c2ccccc2)n1 (stereo unspecified) | -3.5% |
| Cc1cnn(CC(C)NCc2csc(-c3ccco3)n2)c1 (stereo unspecified) | -84% |
| CN1CCN(Cc2ccc(Cl)cc2)CC1C(=O)O (stereo unspecified) | -94.1% |
| CN(CC1CCCCC1)C(=O)c1ccc(-n2ncc(C#N)c2N)cc1 | -48.5% |
| Cc1nc(N2CCCC2)nc2c1CN(C(=O)N(C)C)CC2 | -67.8% |
| Cc1c(CN2CC[C@@H](N3CCC(O)CC3)[C@H](O)C2)[nH]c2ccc(F)cc12 | -21.9% |
| COc1ccc(C(NCc2cccc(C#N)c2)C2CC2)cc1 (stereo unspecified) | 48.3% |
| CN1CCCCC12CCN(C(=O)c1cccn1C)CC2 | -27% |
| c1cn(Cc2ccc(N3CCCN(C4CCCC4)CC3)nc2)cn1 | -80% |
| Cn1nc(C(=O)NCc2cccnc2)c2c1CCS(=O)(=O)C2 | -148% |
| CN1CCCCC1C(=O)N1CCN(c2ccccc2C#N)CC1 (stereo unspecified) | 11.5% |
| CNc1nc2cn(C3CCCC3)c(=O)c-2c[nH]1 | -45.905% |
| CN(Cc1ccccc1)S(=O)(=O)N1C[C@H](C2CC2)[C@@H](N)C1 | 58% |
| Cc1cc(CN2CCC(CNS(=O)(=O)c3ccccc3Cl)CC2)c(C)o1 | 53.6% |
| NCCSc1nccc(-c2cnc(C3CC3)nc2-c2ccco2)n1 | -39.7% |
| Cc1ccccc1OCC1CCCN(C(=O)CN(C)C2CCNCC2)C1 (stereo unspecified) | 57.5% |
| Cc1ccc(N2CCCC(NCc3c(C)noc3C)C2)nn1 (stereo unspecified) | -2.57% |
| CCCn1ccc(C(=O)Nc2ccc3c(c2)C(C)(C)C(=O)N3C)n1 | -3.4% |

Reference: ChEMBL document CHEMBL4513216, “Probing the Open Global Health Chemical Diversity Library for Multistage-Active Starting Points for Next-Generation Antimalarials” (ACS Infect Dis, 2020)
